Results: the supplement of paper PMC3334620
Whole data set: some 33,000 sequences, median “E-score (-0.5 to 0.5)” near -0.01, cut for the highest 2% near 0.26. The entries come from a sample that favours the highest values as a whole.

target: Ste12 (UniProt P13574); experiment: PBM E-score (8-mer binding enrichment) (E-score (-0.5 to 0.5)); higher = stronger / more preferred TF binding; conditions: protein concentration: 200 nM; construct: GST-DNA-binding domain
Method: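 Universal 'all 10-mer' protein binding microarrays (Agilent AMADID 015681) probed with GST-tagged S. cerevisiae TFs (full-length or DBD) made by in vitro transcription/translation (PURExpress), about 100-200 nM. Bound TF was detected with fluorescent anti-GST. Each ungapped 8-mer (which stands for itself and its reverse complement) is scored by the PBM enrichment score (E-score), a modified Wilcoxon-Mann-Whitney statistic from -0.5 to +0.5, computed with the Universal PBM Analysis Suite. Scale: above 0.35 generally sequence-specific binding.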

Sequence of UniProt P13574 (P13574 whole entry, the tested form may be a part): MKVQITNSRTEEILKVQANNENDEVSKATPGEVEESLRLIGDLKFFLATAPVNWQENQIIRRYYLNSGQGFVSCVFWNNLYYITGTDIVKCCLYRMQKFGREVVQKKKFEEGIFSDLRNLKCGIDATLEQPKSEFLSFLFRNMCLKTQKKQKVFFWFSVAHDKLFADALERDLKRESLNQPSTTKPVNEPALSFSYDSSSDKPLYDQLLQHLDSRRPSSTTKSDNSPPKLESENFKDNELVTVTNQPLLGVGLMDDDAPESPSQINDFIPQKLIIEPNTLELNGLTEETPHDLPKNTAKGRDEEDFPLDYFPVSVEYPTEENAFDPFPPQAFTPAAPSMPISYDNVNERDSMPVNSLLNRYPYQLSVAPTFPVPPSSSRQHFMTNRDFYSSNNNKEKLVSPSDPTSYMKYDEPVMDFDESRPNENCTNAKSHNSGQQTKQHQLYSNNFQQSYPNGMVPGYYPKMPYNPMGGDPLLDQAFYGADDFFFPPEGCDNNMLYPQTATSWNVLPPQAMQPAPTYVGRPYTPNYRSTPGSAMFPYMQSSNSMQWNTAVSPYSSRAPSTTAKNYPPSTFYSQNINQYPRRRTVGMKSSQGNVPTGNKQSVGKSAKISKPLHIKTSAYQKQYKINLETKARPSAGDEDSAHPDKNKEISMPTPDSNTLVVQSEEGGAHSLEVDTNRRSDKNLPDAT

Sequence | PBM E-score
CATGTTTA | 0.199
GTGATCGA | 0.161
CGAAATAA | 0.131
ACTAGAAT | 0.277
TAAACACA | 0.175
AGTTATAA | 0.133
GGTAAACA | 0.28
GGAAGGGA | -0.106
GCCCGCCC | 0.257
AAACATTA | 0.207
AGTGGAAA | -0.0995
ATGATAAA | 0.209
CGCTCCAG | 0.0315
ATTTATTG | 0.0911
CACCGCCA | 0.0129
AAACGGAC | 0.149
TTAATTAA | 0.245
GTGGAGGA | -0.0464
ATAATTAC | 0.131
GACATAGA | 0.0743
CGTCGCTC | -0.115
GACTCTGC | -0.0845

Sequence | PBM E-score
TCACCAAA | 0.177
CAAAAACC | 0.128
ACAACCAA | 0.0252
CGGCTAAG | 0.0459
CTGTACTC | -0.247
ATCCTACG | -0.141
GACTCACA | -0.201
AGTGTTTA | 0.174
ATCGCGAT | 0.0912
GGGTGAAA | 0.315
ATAGGAAA | 0.0645
ATGTAACG | 0.241
AACTGGTA | -0.00841
AGTTTCCG | 0.148
ACCAAAGA | 0.158
AAGCTGGA | -0.0676
GGGGTGAA | 0.0185
CCAACCGA | 0.0461
CCCTCCCA | 0.33
ACATCGAA | 0.0463
AACTCGTA | 0.143
ACGGAAAA | 0.177

Sequence | PBM E-score
ACTAGAAC | -0.0111
GTTTTAAA | 0.378
AAATTTCA | 0.0583
GGATGCGA | -0.201
ACTTGGAT | 0.0871
GATTCTGA | 0.0395
AACTTTAA | 0.279
CACCATAA | 0.136
GCTTGTGA | -0.0847
CAATGTGC | -0.133
ATGGTTTC | 0.28
ACAGAATG | 0.0528
CAAACCGC | 0.00675
AGAAAACA | 0.152
ATAAATTA | 0.255
GTTTCGAA | 0.325
CTCCCCGA | 0.0416
CTAGTTGA | 0.175
CAATCTTC | 0.144
CCCATCAG | -0.193
GAATGATA | 0.309
ATGTATCC | 0.0246

Sequence | PBM E-score
CTAAAACC | 0.192
ACAGTGCA | -0.00511
CTTCGAAA | 0.132
AATAAACG | 0.0508
CAAATCGA | 0.0344
ATGTTTCC | 0.178
ATGGTTTG | 0.0887
AAAAAAAA | 0.367
CAACCATC | 0.109
ATGTGTCA | 0.119
CGGGGGAA | 0.0885
CTAAAACA | 0.355
AAACTGTA | 0.135
ATCAAACC | 0.217
GAAACCGC | 0.351
ACGCCACG | -0.182
AATACGCA | 0.0688
CCGCCCCG | 0.408
AACCATCT | 0.0768
GTTTCAGA | 0.484
GTGAAATA | 0.169
GAAACAAC | 0.334

Sequence | PBM E-score
ATCGTTTC | 0.35
AGCCAGAC | -0.132
CAAACATG | 0.179
ACAATGGC | 0.0105
ATAAACTA | 0.211
CTGATACA | 0.28
GACCAGGA | -0.183
CACAAGGG | -0.194
TGAAACCA | 0.438
ACGTTTAA | 0.0563
GGCTTAGA | -0.0335
GCGCGCGA | 0.154
CCCCCGCC | -0.0801
ACTTTTAG | 0.101
TAGGCGGA | -0.0248
CCGTTTAA | 0.135
CCATCTCA | -0.0464
GTTTCAAA | 0.47
TGCATACA | -0.139
CACAATAG | 0.227
TCCGACGA | -0.109
ATCAACTG | -0.112
